The results in this text go back to paper PMC4336329 (PLoS ONE, 2015).

Out of some 310,000 compounds screened, about 14,000 (4.5%) showed an effect of 50% or more. The effect is printed as a negative number. The sample as a whole holds a higher share of strong results than the screen did.
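Also: peak tail current of the secondary pulse compared with the same well before compound.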

Sequence of human ether-à-go-go-related gene (hERG) potassium channel (Q12809 whole entry, looked up): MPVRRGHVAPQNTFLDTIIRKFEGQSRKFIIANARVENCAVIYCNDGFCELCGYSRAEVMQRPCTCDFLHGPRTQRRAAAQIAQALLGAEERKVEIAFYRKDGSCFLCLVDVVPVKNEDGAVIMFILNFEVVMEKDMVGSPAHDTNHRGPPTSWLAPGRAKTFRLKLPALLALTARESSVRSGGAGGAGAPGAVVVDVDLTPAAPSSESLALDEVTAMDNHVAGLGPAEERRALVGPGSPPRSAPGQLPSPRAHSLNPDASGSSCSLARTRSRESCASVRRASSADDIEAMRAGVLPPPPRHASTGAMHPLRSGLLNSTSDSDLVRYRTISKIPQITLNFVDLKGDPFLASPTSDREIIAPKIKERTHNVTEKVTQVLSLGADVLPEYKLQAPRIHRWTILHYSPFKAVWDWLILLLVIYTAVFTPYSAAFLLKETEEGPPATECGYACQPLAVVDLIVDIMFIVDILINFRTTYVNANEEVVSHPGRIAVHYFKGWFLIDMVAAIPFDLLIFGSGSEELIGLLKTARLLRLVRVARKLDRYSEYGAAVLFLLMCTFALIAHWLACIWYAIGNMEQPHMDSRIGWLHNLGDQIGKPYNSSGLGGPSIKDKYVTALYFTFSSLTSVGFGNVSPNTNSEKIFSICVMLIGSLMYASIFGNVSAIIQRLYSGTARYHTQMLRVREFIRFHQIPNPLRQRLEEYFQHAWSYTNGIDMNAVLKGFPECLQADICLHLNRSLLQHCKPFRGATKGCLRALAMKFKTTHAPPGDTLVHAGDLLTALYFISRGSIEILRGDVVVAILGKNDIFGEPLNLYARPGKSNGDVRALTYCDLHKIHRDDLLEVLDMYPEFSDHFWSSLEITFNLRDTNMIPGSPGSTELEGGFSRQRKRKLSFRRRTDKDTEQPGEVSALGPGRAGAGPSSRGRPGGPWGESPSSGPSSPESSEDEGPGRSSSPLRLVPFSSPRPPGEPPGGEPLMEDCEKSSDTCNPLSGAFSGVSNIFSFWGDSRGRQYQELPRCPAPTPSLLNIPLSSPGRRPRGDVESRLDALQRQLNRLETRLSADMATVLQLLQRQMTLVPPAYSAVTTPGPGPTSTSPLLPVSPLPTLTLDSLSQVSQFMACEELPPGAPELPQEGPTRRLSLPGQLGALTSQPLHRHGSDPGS

The test has as its target human ether-à-go-go-related gene (hERG) potassium channel (human, UniProt Q12809). Nature of the test: primary screen, population patch clamp on CHO cells stably expressing hERG; higher = less effect of the substance.
With `O=C(NNC(=O)c1ccco1)c1cccc(Br)c1`, the “hERG current change (%, negative = inhibition) at 10uM” value amounted to 0.684%. As for `COc1ccc(C(=O)N/C(=C\c2cn(S(=O)(=O)N(C)C)c3ccccc23)C(=O)N2CCOCC2)cc1`, the figure is -47%. To `COc1ccc(-c2ccc(C#N)c(SCC(=O)Nc3sc4c(c3C#N)CCC4)n2)cc1OC` belongs 10.3%; to `CN(C)NC(=S)Nc1ccc(S(=O)(=O)N2CCCCC2)cc1`, -5.26%. In the case of `C(=N\N1CCN(Cc2cccc3ccccc23)CC1)/c1cccnc1`, the “hERG current change (%, negative = inhibition) at 10uM” value is reported as -1.95%. For the compound `CCC[N+]12CCC(CC1)C(=C(c1ccccc1)c1ccccc1)C2.[Br-]`, the “hERG current change (%, negative = inhibition) at 10uM” value is on record as -70.1%. To `NC(=O)CSc1nc2scc(-c3ccc(Cl)cc3)c2c(=O)n1Cc1ccccc1` belongs 33.1%; to `CCCCN(CC)CCCNC(=O)c1cn(C)c2ccc(S(=O)(=O)N(C)C3CCCCC3)cc2c1=O`, -73.2%; to `Cc1cccn2c(=O)c3cc(S(=O)(=O)c4ccc(F)cc4)c(=N)n(Cc4ccco4)c3nc12`, -34.8%. Consider `Cc1ccccc1N(CC(=O)NC1CCCCC1)C(=O)c1csnn1`, for which the “hERG current change (%, negative = inhibition) at 10uM” value is 8.46%. To `O=C1OC(c2ccc(Br)cc2)=N/C1=C\N1CCCCC1` belongs 22%; to `CCC(C)N1C(=O)C2C(C(=O)Nc3cccc(OC)c3)C3C=CC2(O3)C1C(=O)NC1CCCCC1C` (stereo not drawn), -6.83%; to `COc1ccc(S(=O)(=O)NCc2ccco2)cc1-c1nnc2c3ccccc3c(C)nn12`, -50.3%. To `CCOc1ccc(C2=CSC3=NCCN23)cc1Cl` belongs -22.8%.

Consider `CN(Cc1ccccc1)S(=O)(=O)c1ccc(OCC(=O)NCc2ccncc2)cc1`, for which the “hERG current change (%, negative = inhibition) at 10uM” value is -53.6%. To `COc1ccc(-c2nnc(SC(C)C(=O)NCc3ccc4c(c3)OCO4)n2Cc2ccco2)cc1` (stereo not drawn) belongs -55.1%.

For `O=C(NCCCN1CCN(c2ccc(F)cc2)CC1)c1cccc(N2CCCC2=O)c1`, the “hERG current change (%, negative = inhibition) at 10uM” value is -48.5%. For the compound `O=C(NCCCn1ccnc1)/C(=C\c1ccco1)NC(=O)c1ccco1`, the “hERG current change (%, negative = inhibition) at 10uM” value is -35.3%. Consider `COCCn1c(SCC(=O)Nc2ccc(Cl)cn2)nnc1-c1ccncc1`, for which the “hERG current change (%, negative = inhibition) at 10uM” value is given as -54.2%. As for `CCn1c(=O)c([N+](=O)[O-])c(NC2CCS(=O)(=O)C2)c2ccccc21` (stereo not drawn), the figure is 5.85%; as for `O=C(C[n+]1ccccc1)N/N=C/c1ccc(Cl)cc1.[Cl-]`, -5.76%; as for `COc1ccc(CCN(Cc2cccs2)S(=O)(=O)c2ccc(S(=O)(=O)N(C)C3CCCCC3)cc2)cc1OC`, 2.56%. Take `Cc1cc(=S)c2cccc(C)c2[nH]1`: the “hERG current change (%, negative = inhibition) at 10uM” value is on record as 9.4%. As for `Cc1ccc(C(O)CN2C3=NCCCN3c3ccccc32)cc1.Cl` (stereo not drawn), the figure is -67.4%; as for `COc1cccc(OCC(O)CN2CCN(C)CC2)c1.O=C(O)C(=O)O` (stereo not drawn), 16.2%. For `CN1CCCC(OC(=O)COc2ccccc2)C1.Cl` (stereo not drawn), the “hERG current change (%, negative = inhibition) at 10uM” value is listed as 10.4%. As for `Cc1ccc(S(=O)(=O)N2C(=O)CCC2C(=O)Nc2ccc3c(c2)OCCO3)cc1` (stereo not drawn), the figure is 10.6%. To `COc1ccc(OCC(=O)O/N=C(\N)c2ccc(OC)c(OC)c2)cc1` belongs 7.84%. As for `CN(c1ccccc1)S(=O)(=O)c1cccc(NC(=O)Cc2ccc(Cl)cc2)c1`, the figure is 9.43%; as for `COc1cccc(-n2nnnc2SCC(=O)NCCc2ccccc2)c1`, -20.8%; as for `Clc1ccc(COc2ccccn2)cc1Cl`, -6.01%. For `CCOC(=O)N1CCC(NC(=O)c2oc3c(F)cccc3c2C)CC1`, the “hERG current change (%, negative = inhibition) at 10uM” value was determined as -15.4%.

As for `O=C(Nc1ccc(S(=O)(=O)Nc2ncccn2)cc1)c1cccc(S(=O)(=O)N2CCCC2)c1`, the “hERG current change (%, negative = inhibition) at 10uM” value is reported as -4.1%. As for `c1ccc2[nH]c(SCc3cscn3)nc2c1`, the figure is 2.76%; as for `COc1ccc(CN2CCc3ccc(NC(=O)CCc4ccccc4OC)cc3C2)c(O)c1`, -35.2%. As for `CS(=O)(=O)N(CC(=O)Nc1ccccc1C(=O)N1CCCC1)c1cccc([N+](=O)[O-])c1`, the figure is -13.2%. Regarding `COc1ccc([C@@H]2CC(=O)c3c(O)cc(O)cc3O2)cc1O`, the “hERG current change (%, negative = inhibition) at 10uM” value was 5.19%. For `Cc1cccc(/C(N)=N/OC(=O)Cc2cccs2)c1`, the “hERG current change (%, negative = inhibition) at 10uM” value came out at -12.4%. To `O=[N+]([O-])c1cc(/C=N/n2cnnc2)ccc1N1CCCC1` belongs -38.7%; to `COc1ccc(CCNC(=O)C2CCCN2C(=O)Nc2cccc(C(C)=O)c2)cc1OC` (stereo not drawn), -3.26%. To `COC(=O)C1=C(C)N(Cc2ccc(OC)c(OC)c2)C(=O)C1` belongs 10.7%; to `COc1ccc(OCCCC(=O)Nc2nncs2)cc1`, 0.955%.

`CC(O)c1nc2ccccc2n1Cc1ccccc1` (stereo not drawn): the “hERG current change (%, negative = inhibition) at 10uM” value is reported as 3.15%.

For `Nc1ccc(C(=O)OCC(=O)NC2CCS(=O)(=O)C2)cc1[N+](=O)[O-]` (stereo not drawn), the “hERG current change (%, negative = inhibition) at 10uM” value was -3.78%.

Regarding `C=CCN1C(=O)NC(=O)/C(=C/c2ccc(OC)c(COc3ccc(NC(C)=O)cc3)c2)C1=O`, the “hERG current change (%, negative = inhibition) at 10uM” value was 8.75%.

For `Cc1nc(CN(C)C(=O)c2ccccc2OC2CCN(S(C)(=O)=O)CC2)cs1`, the “hERG current change (%, negative = inhibition) at 10uM” value is given as 3.35%. To `O=C(Nc1nccs1)c1ccccn1` belongs -3.04%. To `C=CCn1c(SCC(=O)NC2CCCC2)nc2sc(C)cc2c1=O` belongs -5.84%; to `CN(CCC1CCOCC1)C(=O)C1CCC(=O)N(CCc2ccc(Cl)cc2)C1` (stereo not drawn), -62%; to `CC(=O)Nc1ccc(NC(=O)c2ccc(N(C)S(=O)(=O)c3ccc(C)cc3)cc2)cc1`, 6.8%. To `COc1ccc(-c2[nH]ncc2CN(Cc2nccn2C)C(C)C)c(F)c1` belongs -39.7%; to `CN(CC(=O)NC1CCCCC1)S(=O)(=O)c1ccc(Br)s1`, 20.1%.

Regarding `CCOC(=O)Nc1cccc2ccccc12`, the “hERG current change (%, negative = inhibition) at 10uM” value was 1.14%. On to `CCOc1ccc2nc(N(CCN(C)C)C(=O)c3ccc4c(c3)CCCC4)sc2c1.Cl`, for which the “hERG current change (%, negative = inhibition) at 10uM” value is listed as -1.63%. As for `CC(=O)Nc1ccc(CN2CCCC(CCC(=O)NCc3ccccc3F)C2)cc1` (stereo not drawn), the figure is -8.19%; as for `Cc1nn(-c2ccccc2)c2nc(-c3ccncc3)cc(C(=O)NCc3ccco3)c12`, -66.6%; as for `Cc1nn(Cc2ccccc2)c(C)c1C(=O)N1CCN(S(=O)(=O)/C=C/c2ccccc2)CC1`, -24.8%. In the case of `Cc1cc(C)nc(NC(=O)CCC2CCCC2)c1`, the “hERG current change (%, negative = inhibition) at 10uM” value is listed as -4.11%. As for `O=C(CSc1nc(Nc2ccccc2)nc(N2CCOCC2)n1)Nc1ccc([N+](=O)[O-])cc1`, the figure is 9.65%; as for `O=S(=O)(c1ccc(-c2csc(=Nc3ccccc3)n2CCCN2CCOCC2)cc1)N1CCOCC1`, -40.9%; as for `O=[N+]([O-])c1ccccc1/C=C/C=N/Nc1nc(N2CCCCC2)nc(N2CCCCC2)n1`, -12.2%. To `C[C@H](NC(=O)c1nc[nH]c1C(=O)N(C)Cc1ccccc1)C(=O)OC(C)(C)C` belongs 5.67%; to `Cc1cc(NC(=O)C2CCN(S(=O)(=O)Cc3ccccc3)CC2)ccc1-n1cnnn1`, -9.11%. As for `C/C(=N/NC(=O)CSc1ccccn1)c1ccc([N+](=O)[O-])cc1`, the figure is -64.2%; as for `Cc1nc(N2CCNCC2)c2c3c(sc2n1)CCCC3`, -2.23%.

In the case of `O=C(c1ccc(-c2cccc(Cl)c2)o1)N1CCN(c2ccc([N+](=O)[O-])cc2)CC1`, the “hERG current change (%, negative = inhibition) at 10uM” value was -58.9%. `O=C(NCc1ccccn1)Nc1cccc([N+](=O)[O-])c1`: the “hERG current change (%, negative = inhibition) at 10uM” value stood at 11.6%. Take `O=C(c1ccc(CS(=O)Cc2ccc(Cl)cc2)o1)N1CCN(c2ccccc2)CC1` (stereo not drawn): the “hERG current change (%, negative = inhibition) at 10uM” value was -51.8%.

In the case of `Cc1cc(N2CCOCC2)nc2ccc(NC(=O)CCC(=O)N3CCN(c4ccc(F)cc4)CC3)cc12`, the “hERG current change (%, negative = inhibition) at 10uM” value is on record as 21%. For the compound `Cc1nc2ccccc2c(=O)n1-c1ccc(Cl)c(Cl)c1`, the “hERG current change (%, negative = inhibition) at 10uM” value is on record as -8.26%.

Turning to `O=C(c1cc(COc2ccc(F)cc2Cl)on1)N1CCCCC1c1cccnc1` (stereo not drawn), the “hERG current change (%, negative = inhibition) at 10uM” value turned out to be -41.8%. In the case of `Cl.c1ccc2c(c1)CC(N1CCCCC1)c1ccccc1S2` (stereo not drawn), the “hERG current change (%, negative = inhibition) at 10uM” value is recorded as 9.15%.

As to `C=CCn1c(SC2CCOC2=O)nc2sc(CC)cc2c1=O` (stereo not drawn), the “hERG current change (%, negative = inhibition) at 10uM” value is -65.4%. Turning to `Cc1ccc2c(c1)Sc1ccccc1CC2=O`, the “hERG current change (%, negative = inhibition) at 10uM” value was -20.9%.

For the compound `CSc1ccc(C(=O)C2CCCN(Cc3cc4ccccc4[nH]3)C2)cc1` (stereo not drawn), the “hERG current change (%, negative = inhibition) at 10uM” value amounted to -48.8%. As for `Cc1cc(C)[n+](Cc2ccccc2)cc1C(N)=O.[Cl-]`, the “hERG current change (%, negative = inhibition) at 10uM” value is listed as 16.6%.

In the case of `Cc1c(NC(=O)C(C)OC(=O)c2cccs2)c(=O)n(-c2ccccc2)n1C` (stereo not drawn), the “hERG current change (%, negative = inhibition) at 10uM” value turned out to be 3.46%. As for `Cc1ccc(C)c(S(=O)(=O)C(C#N)c2nc3ccccc3nc2N2CC(C)OC(C)C2)c1` (stereo not drawn), the figure is 4.01%; as for `Cc1ccccc1Nc1nc(N)nc(-c2oc3ccccc3c2C)n1`, 4.69%. To `CCOc1ccc(NC(=O)C2C3C=CC4(O3)C2C(=O)N(Cc2cccnc2)C4C(=O)NC2CCCCC2)cc1` (stereo not drawn) belongs 16%. With `COc1ccc(-c2cn(Cc3ccc([N+](=O)[O-])cc3)nn2)cc1`, the “hERG current change (%, negative = inhibition) at 10uM” value was -9.43%.

As for `C(=C\c1ccccc1)/CN1CCN(c2ncnc3c2oc2ccccc23)CC1`, the “hERG current change (%, negative = inhibition) at 10uM” value is -53.7%.

For `O=C(NCc1ccc2c(c1)OCO2)C1Cc2ccccc2CN1C(=O)c1ccco1` (stereo not drawn), the “hERG current change (%, negative = inhibition) at 10uM” value is listed as -59%. To `CCn1cc(S(=O)(=O)NCc2ccccc2Br)cn1` belongs -1.6%; to `CC(=O)NCCn1c(C)cc2ccccc21`, -55.1%; to `N=c1c(C(=O)NC2CCCCC2)cc2c(=O)n3ccccc3nc2n1Cc1ccc(F)cc1`, -77%.

In the case of `CCOC(CNc1cc(C)nc2c(-c3ccccc3OC)c(C)nn12)OCC`, the “hERG current change (%, negative = inhibition) at 10uM” value came to 8.64%.
